Records with an inconclusive call do not appear. Calls of active or inactive are those of the source. Unless noted, calls come from the whole dose curve; as a rule, active = well fitted curve in the direction sought with a large enough effect in the repeat runs; inconclusive = weak or mixed curves; inactive = no such curve, though single readings can be large; an effect the other way counts as inactive or inconclusive.
Assays:
[1] = target: Peroxisome proliferator-activated receptor delta (Homo sapiens) (UniProt Q03181); test: qHTS assay to identify small molecule agonists of the peroxisome proliferator-activated receptor delta (PPARd) signaling pathway (AID 743212; calls by dose curve; note: % is set by controls: 0 for no effect and ±100 for the full control effect)
Sequence of Peroxisome proliferator-activated receptor delta (Homo sapiens) (Q03181 whole entry, looked up): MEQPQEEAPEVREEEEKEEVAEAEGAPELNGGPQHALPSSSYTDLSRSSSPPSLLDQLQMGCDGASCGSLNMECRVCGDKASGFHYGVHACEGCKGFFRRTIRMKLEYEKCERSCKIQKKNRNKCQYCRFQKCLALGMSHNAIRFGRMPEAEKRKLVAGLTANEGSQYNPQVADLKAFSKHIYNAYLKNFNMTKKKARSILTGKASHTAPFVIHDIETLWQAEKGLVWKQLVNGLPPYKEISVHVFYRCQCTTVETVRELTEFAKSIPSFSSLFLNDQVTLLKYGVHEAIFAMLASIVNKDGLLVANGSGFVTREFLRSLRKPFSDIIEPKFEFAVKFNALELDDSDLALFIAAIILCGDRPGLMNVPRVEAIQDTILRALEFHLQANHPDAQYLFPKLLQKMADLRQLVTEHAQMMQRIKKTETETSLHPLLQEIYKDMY
Method in brief: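 Cells expressing a UAS-driven beta-lactamase reporter (PPARd-bla HEK293H) were given test compounds after a 5 h settle and kept at 37 C. Reporter activity was then measured as FRET fluorescence using LiveBLAzer B/G substrate.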

[2] = qHTS assay to identify small molecule antagonists of the peroxisome proliferator-activated receptor delta (PPARd) signaling pathway - cell viability counter screen (AID 743213); note: % is set by controls: 0 for no effect and ±100 for the full control effect; nearly all actives have a fitted effect of over 50% in size
Method in brief: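 HEK293H cells with the PPARd UAS-bla reporter, co-treated 17 h at 37 C with compounds and L165041 (300 nM final), were lysed with CellTiter-Glo. Luminescence indicated viable cell content.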

[3] = qHTS assay to identify small molecule agonists of the farnesoid-X-receptor (FXR) signaling pathway - cell viability counter screen (AID 743218); note: % is set by controls: 0 for no effect and ±100 for the full control effect; nearly all actives have a fitted effect of over 45% in size
Method in brief: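 Viability counter screen in the same wells: CellTiter-Glo luminescence, 30 min room-temperature incubation, measured after the beta-lactamase read. Cells were GeneBLAzer FXR-UAS-bla HEK 293T, compound-treated 16 h at 37C.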

[4] = qHTS assay to identify small molecule antagonists of the farnesoid-X-receptor (FXR) signaling pathway - cell viability counter screen (AID 743221; active = well fitted cell-killing curve with a large enough effect in the repeat runs, not every such curve was filed as active; note: % is set by controls: 0 for no effect and ±100 for the full control effect; nearly all actives have a fitted effect of over 50% in size)
Method in brief: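 In GeneBLAzer FXR-UAS-bla HEK 293T cells stimulated with 50 uM chenodeoxycholic acid (final), compounds acted for 16 h at 37 C. Viability was assessed afterwards by CellTiter-Glo luminescence.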

[5] = qHTS assay to identify small molecule agonists of the vitamin D receptor (VDR) signaling pathway - cell viability counter screen (AID 743224); note: series mostly up to about 63 µM; % is set by controls: 0 for no effect and ±100 for the full control effect; nearly all actives have a fitted effect of over 50% in size
Method in brief: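 Counter screen run in the same wells as the VDR-bla reporter assay: CellTiter-Glo luminescence, 30 min at room temperature, after 16 h compound treatment at 37C of cells pre-plated for 4 h.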

[6] = qHTS assay to identify small molecule antagonists of the vitamin D receptor (VDR) signaling pathway - cell viability counter screen (AID 743225); note: % is set by controls: 0 for no effect and ±100 for the full control effect; nearly all actives have a fitted effect of over 50% in size
Method in brief: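 Luminescent cell viability (CellTiter-Glo) in VDR-bla HEK 293T cells after 16 h compound exposure at 37C in the presence of 3 nM final 1-alpha,25-dihydroxy vitamin D3.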

[7] = qHTS assay to identify small molecule agonists of the NFkB signaling pathway (AID 1159509; active = well fitted curve in the direction sought with a large enough effect in the signal ratio in the repeat runs, not every such curve was filed as active; the % refers to the signal ratio; note: series mostly up to about 61 µM; % is set by controls: 0 for no effect and ±100 for the full control effect)
Method in brief: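 Agonist activity was read as beta-lactamase-driven FRET change (460 and 530 nm emission, 405 nm excitation) following 1.5 hr substrate loading at room temperature. Beforehand, ME-180 NFkB-bla reporter cells were treated with compounds for 5 hr at 37 C.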

[8] = qHTS assay to identify small molecule agonists of the NFkB signaling pathway - cell viability counter screen (AID 1159515; calls by dose curve; note: series mostly up to about 61 µM; % is set by controls: 0 for no effect and ±100 for the full control effect; nearly all actives have a fitted effect of over 55% in size)
Method in brief: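 Read by CellTiter-Glo luminescence (30 min, room temperature) in the wells also used for the beta-lactamase FRET read. ME-180 NFkB-bla cells at 2,000 per well were plated overnight, then exposed to compound for 5 hr at 37 C.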

[9] = qHTS assay to identify small molecule agonists of the endoplasmic reticulum stress response signaling pathway - cell viability counter screen (AID 1159517; calls by dose curve)
Method in brief: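 Cpd-treated ESRE-bla HeLa (5 hr, 37 C) → LiveBLAzer 2 hr RT → CellTiter-Glo 30 min RT → luminescence.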

[10] = qHTS assay to identify small molecule antagonists of the retinoid-related orphan receptor gamma (ROR-gamma) signaling pathway - cell viability counter screen (AID 1159520)
Method in brief: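 Tet-on ROR gamma CHO cells (1,000/well) were plated 4 hr, given compounds in DMSO for 2 hr at 37 C, then induced with 1 uM final doxycycline for 16 hr. Viability was read as ATP by CellTiter-Glo luminescence after 30 min.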

[11] = target: Nuclear receptor ROR-gamma (Homo sapiens) (UniProt P51449); test: qHTS assay to identify small molecule antagonists of the retinoid-related orphan receptor gamma (ROR-gamma) signaling pathway (AID 1159521)
Method in brief: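 CHO cells expressing RORγ under a TET-on promoter, luciferase under RORE control. Dox 1 uM final, 16 h; compounds added 2 h prior. Luminescence decrease measured.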

[12] = qHTS assay to identify small molecule agonists of the AP-1 signaling pathway - cell viability counter screen (AID 1159525; calls by dose curve; note: nearly all actives have a fitted effect of over 55% in size)
Method in brief: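 Each titration point was normalised to DMSO and tetra n-octyl ammonium bromide controls. The read was Cell Titer Glo luminescence after 30 min at RT, following 5 h compound exposure of ME-180 AP-1-bla cells at 37 °C.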

[13] = qHTS assay to identify small molecule agonists of the AP-1 signaling pathway (AID 1159526; calls by dose curve; note: % is set by controls: 0 for no effect and ±100 for the full control effect)
[14] = target: Peroxisome proliferator-activated receptor delta (Homo sapiens) (UniProt Q03181); test: qHTS assay to identify small molecule antagonists of the peroxisome proliferator-activated receptor delta (PPARd) signaling pathway (AID 743215; active = well fitted inhibition curve with a large enough effect in the signal ratio in the repeat runs, not every such curve was filed as active; the % refers to the signal ratio;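 note: cells stimulated with agonist L165041 at 300 nM final during compound exposure; series mostly up to about 62 µM; % is set by controls: 0 for no effect and ±100 for the full control effect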)
Method in brief: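 Agonist L165041 (300 nM final) added with compound to PPARd-bla HEK293H UAS-bla reporter cells; 17 h incubation at 37 C. Read-out: LiveBLAzer FRET substrate, 2 h at room temperature, fluorescence intensity.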

[15] = target: Bile acid receptor (Homo sapiens) (UniProt Q96RI1); test: qHTS assay to identify small molecule antagonists of the farnesoid-X-receptor (FXR) signaling pathway (AID 743217; active = well fitted inhibition curve with a large enough effect in the signal ratio in the repeat runs, not every such curve was filed as active; the % refers to the signal ratio; note: % is set by controls: 0 for no effect and ±100 for the full control effect)
Sequence of Bile acid receptor (Homo sapiens) (Q96RI1 whole entry, looked up): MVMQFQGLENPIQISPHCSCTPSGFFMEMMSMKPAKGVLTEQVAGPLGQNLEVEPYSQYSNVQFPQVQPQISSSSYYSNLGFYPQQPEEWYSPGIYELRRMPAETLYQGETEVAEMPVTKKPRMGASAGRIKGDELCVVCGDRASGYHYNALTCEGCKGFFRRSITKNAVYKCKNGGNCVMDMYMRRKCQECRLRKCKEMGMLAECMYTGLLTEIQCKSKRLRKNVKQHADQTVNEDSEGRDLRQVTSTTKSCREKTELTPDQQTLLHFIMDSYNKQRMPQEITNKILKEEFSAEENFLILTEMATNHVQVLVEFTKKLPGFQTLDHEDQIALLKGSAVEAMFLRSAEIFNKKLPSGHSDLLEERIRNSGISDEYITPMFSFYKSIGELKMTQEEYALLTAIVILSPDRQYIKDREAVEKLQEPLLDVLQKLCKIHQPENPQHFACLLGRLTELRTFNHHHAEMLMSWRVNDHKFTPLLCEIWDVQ
Method in brief: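 Antagonist mode: chenodeoxycholic acid at 50 uM final stimulates a UAS-driven beta-lactamase reporter in HEK 293T FXR-bla cells during 16 h, 37C compound exposure. Read-out is FRET substrate fluorescence after 2 h at room temperature.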

[16] = target: Vitamin D3 receptor (Homo sapiens) (UniProt P11473); test: qHTS assay to identify small molecule agonists of the vitamin D receptor (VDR) signaling pathway (AID 743222; calls by dose curve; note: % is set by controls: 0 for no effect and ±100 for the full control effect)
Sequence of Vitamin D3 receptor (Homo sapiens) (P11473 whole entry, looked up): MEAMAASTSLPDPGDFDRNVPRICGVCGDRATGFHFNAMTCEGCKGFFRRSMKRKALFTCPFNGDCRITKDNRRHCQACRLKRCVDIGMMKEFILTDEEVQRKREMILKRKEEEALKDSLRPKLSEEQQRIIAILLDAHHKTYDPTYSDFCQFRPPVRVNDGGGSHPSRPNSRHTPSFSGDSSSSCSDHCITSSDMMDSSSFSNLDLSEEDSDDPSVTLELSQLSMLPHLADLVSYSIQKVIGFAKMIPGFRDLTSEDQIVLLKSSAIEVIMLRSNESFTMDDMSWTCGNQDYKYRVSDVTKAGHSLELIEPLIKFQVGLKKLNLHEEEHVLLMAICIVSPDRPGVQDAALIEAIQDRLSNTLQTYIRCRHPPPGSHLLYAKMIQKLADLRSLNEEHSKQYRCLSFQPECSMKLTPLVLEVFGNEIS
Method in brief: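 Agonist mode, beta-lactamase reporter: fluorescence from LiveBLAzer B/G FRET substrate (2 h, room temperature) read after 16 h compound treatment at 37 C of VDR-bla cells, which were pre-incubated 4 h after seeding.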

[17] = target: Vitamin D3 receptor (Homo sapiens) (UniProt P11473); test: qHTS assay to identify small molecule antagonists of the vitamin D receptor (VDR) signaling pathway (AID 743223; active = well fitted inhibition curve with a large enough effect in the signal ratio in the repeat runs, not every such curve was filed as active; the % refers to the signal ratio; note: % is set by controls: 0 for no effect and ±100 for the full control effect)
Method in brief: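 Agonist 1alpha,25-dihydroxyvitamin D3 (3 nM in well) was added with each compound to VDR-bla cells preincubated 4 h. Cells stood 16 h at 37C, then FRET substrate 2 h at room temperature; fluorescence intensity recorded.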

[18] = qHTS assay to identify small molecule agonists of the peroxisome proliferator-activated receptor delta (PPARd) signaling pathway - cell viability counter screen (AID 743211); note: % is set by controls: 0 for no effect and ±100 for the full control effect; nearly all actives have a fitted effect of over 55% in size
Method in brief: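 Luminescent ATP viability assay (CellTiter-Glo, 30 min RT) in UAS-bla HEK293H cells carrying the PPAR delta reporter construct, 3000 cells/well, after a 17 h compound treatment at 37 C.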

[19] = target: Bile acid receptor (Homo sapiens) (UniProt Q96RI1); test: qHTS assay to identify small molecule agonists of the farnesoid-X-receptor (FXR) signaling pathway (AID 743220; active = well fitted activation curve with a large enough effect in the signal ratio in the repeat runs, not every such curve was filed as active; the % refers to the signal ratio; note: % is set by controls: 0 for no effect and ±100 for the full control effect)
Method in brief: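 FXR-UAS-bla HEK 293T cells carrying a UAS-driven beta-lactamase reporter were plated for 5 h at 37C/5% CO2, then exposed to DMSO-dissolved Tox21 10K compounds for 16 h at 37C. A LiveBLAzer B/G FRET substrate was loaded for 2 h at room temperature before fluorescence reading.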

COc1ccc(-n2nc(C(F)F)cc2-c2ccc(S(C)=O)cc2)cc1 (stereo not drawn)
inactive: outcome [1] | Potency [2] | Potency [3] | Potency [4] | Potency [5] | Potency [6] | outcome [7] | Potency [8] | Potency [9] | Potency [10] | Potency [11] | Potency [12] | outcome [13]

COc1cc(NS(=O)(=O)c2ccc(N)cc2)nc(C)n1
inactive: outcome [1] | Potency [2] | Potency [14] | outcome [15] | Potency [3] | Potency [4] | outcome [16] | outcome [17] | Potency [5] | Potency [6] | outcome [7] | Potency [8] | Potency [9] | Potency [10] | Potency [11] | Potency [12] | outcome [13]

CC(=O)NCCO
inactive: Potency [18] | outcome [1] | Potency [2] | Potency [3] | Potency [4] | outcome [16] | outcome [17] | Potency [5] | Potency [6] | outcome [7] | Potency [8] | Potency [9] | Potency [10] | Potency [11] | Potency [12] | outcome [13]

COc1cc(NC(C)CCCN)c2ncccc2c1 (stereo not drawn)
inactive: Potency [18] | outcome [1] | Potency [14] | Potency [3] | Potency [4] | outcome [16] | outcome [17] | Potency [5] | Potency [6] | outcome [7] | Potency [8] | Potency [9] | Potency [10] | Potency [12] | outcome [13]

CCOC(=O)N1CCC(Nc2ccc(Cl)cc2N)CC1
inactive: Potency [18] | Potency [2] | Potency [3] | Potency [4] | outcome [17] | Potency [5] | Potency [6] | outcome [7] | Potency [8] | Potency [9] | Potency [10] | Potency [11] | Potency [12] | outcome [13]

Cc1ccc(N(CC2=NCCN2)c2cccc(O)c2)cc1
inactive: outcome [1] | Potency [2] | Potency [14] | Potency [3] | Potency [19] | Potency [4] | outcome [17] | Potency [5] | Potency [6] | outcome [7] | Potency [8] | Potency [9] | Potency [10] | Potency [11] | Potency [12] | outcome [13]

N[C@@H](Cc1cc(I)c(O)c(I)c1)C(=O)O
inactive: outcome [1] | Potency [2] | Potency [14] | Potency [3] | Potency [4] | outcome [16] | outcome [17] | Potency [5] | Potency [6] | outcome [7] | Potency [8] | Potency [9] | Potency [10] | Potency [11] | Potency [12] | outcome [13]

O=C(O)/C=C/c1ccc(O)c(O)c1
inactive: Potency [18] | Potency [2] | Potency [14] | outcome [15] | Potency [3] | Potency [4] | outcome [17] | Potency [6] | outcome [7] | Potency [8] | Potency [9] | Potency [10] | Potency [11] | Potency [12] | outcome [13]

Cc1ccc(NC(=O)N(C)C)cc1NC(=O)N(C)C
inactive: outcome [1] | Potency [2] | Potency [14] | outcome [15] | Potency [3] | Potency [19] | Potency [4] | outcome [16] | outcome [17] | Potency [5] | Potency [6] | outcome [7] | Potency [8] | Potency [9] | Potency [10] | Potency [11] | Potency [12] | outcome [13]

CC(C)(O)CCc1ccccc1
inactive: outcome [1] | Potency [2] | Potency [14] | outcome [15] | Potency [3] | Potency [19] | Potency [4] | Potency [5] | Potency [6] | outcome [7] | Potency [8] | Potency [9] | Potency [10] | Potency [11] | Potency [12] | outcome [13]

CCCCCCCCCCCCCCN(C)C
inactive: Potency [18] | Potency [2] | Potency [3] | Potency [4] | outcome [17] | Potency [6] | outcome [7] | Potency [8] | Potency [9] | activity, negative = cytotoxicity [10] 0.214% [at 19 µM] | activity change, negative = inhibition [11] -1.54% [at 19 µM] | viability change, negative = cytotoxic [12] 1.48% [at 15.8 µM] | activation [13] -14.8% [at 15.8 µM]

CC(=O)c1ccc[nH]1
inactive: Potency [18] | outcome [1] | Potency [2] | Potency [14] | outcome [15] | Potency [3] | Potency [19] | Potency [4] | Potency [5] | Potency [6] | outcome [7] | Potency [8] | Potency [9] | Potency [10] | Potency [12] | outcome [13]

CC(C)(C)S
inactive: outcome [1] | Potency [2] | Potency [14] | outcome [15] | Potency [3] | Potency [19] | Potency [4] | Potency [5] | Potency [6] | outcome [7] | Potency [8] | Potency [9] | Potency [10] | Potency [11] | Potency [12] | outcome [13]

CCCCOCCOC(=O)c1cccnc1
inactive: outcome [1] | Potency [2] | Potency [14] | Potency [4] | Potency [5] | Potency [6] | outcome [7] | Potency [8] | Potency [9] | Potency [10] | Potency [11] | Potency [12] | outcome [13]

CCN(CC)c1cccc(O)c1
inactive: Potency [18] | Potency [2] | Potency [14] | Potency [3] | Potency [4] | Potency [5] | Potency [6] | outcome [7] | Potency [8] | Potency [9] | Potency [10] | Potency [11] | Potency [12] | outcome [13]

O=C(O)CNC(=O)c1ccccc1I
inactive: outcome [1] | Potency [2] | Potency [14] | outcome [15] | Potency [3] | Potency [4] | outcome [16] | Potency [5] | Potency [6] | outcome [7] | Potency [8] | Potency [9] | Potency [10] | Potency [11] | Potency [12] | outcome [13]

NC(=O)c1ccccc1[N+](=O)[O-]
inactive: Potency [18] | outcome [1] | Potency [2] | Potency [14] | Potency [3] | Potency [4] | Potency [5] | Potency [6] | outcome [7] | Potency [9] | Potency [10] | Potency [11] | Potency [12] | outcome [13]
